Compounds with a hit are over-represented: about 4.1% of the library has one in this group of screens.
M18AAP inhibitor – PfM18AAP enzyme inhibition; recombinant PfM18AAP, H-Glu-NHMec fluorogenic cleavage; AID 1822; hit rate 1.2% among 290,000; inhibition, % at 7.35 µM;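 active means inhibition above the campaign mean inhibition over all tested compounds plus 3 SD, cut at about 28% in these data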;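 further: 0% = plate median of test compound wells and 100% = 2 mM ZnCl2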
CaV13 FRET inh – Primary screen for inhibitors of IQ motif and Ca2+-dependent inactivation inhibitor domain binding in CACNA1D, Förster resonance energy transfer in living cells, …. HEK cells, CFP/YFP FRET ICDI-IQ, plate reader, 10 min; percent FRET-ratio fall versus neutral wells. inhibition, % at 12.3 µM. hit rate 0.098% among 340,000;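 active means mean replicate inhibition of at least 30% and at least 1% of replicates passing that level; inconclusive means only one of the two criteria is met; inactive means neither criterion is met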;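 further: 0% = median of the neutral control wells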
IDE cell activ – IDE (human) activation, cell-based; P14735; HEK cells, FAbeta-B cleavage, fluorescence polarization; 0% vehicle, 100% cell-free pure enzyme wells; activation, % at 5.96 µM; hit rate 0.073% among 340,000; AID 493087;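 active means activation above the mean of all tested compounds plus 3 SD, set per screening campaign, cut at about 17% in these data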
Target sequence (P14735 whole entry, looked up): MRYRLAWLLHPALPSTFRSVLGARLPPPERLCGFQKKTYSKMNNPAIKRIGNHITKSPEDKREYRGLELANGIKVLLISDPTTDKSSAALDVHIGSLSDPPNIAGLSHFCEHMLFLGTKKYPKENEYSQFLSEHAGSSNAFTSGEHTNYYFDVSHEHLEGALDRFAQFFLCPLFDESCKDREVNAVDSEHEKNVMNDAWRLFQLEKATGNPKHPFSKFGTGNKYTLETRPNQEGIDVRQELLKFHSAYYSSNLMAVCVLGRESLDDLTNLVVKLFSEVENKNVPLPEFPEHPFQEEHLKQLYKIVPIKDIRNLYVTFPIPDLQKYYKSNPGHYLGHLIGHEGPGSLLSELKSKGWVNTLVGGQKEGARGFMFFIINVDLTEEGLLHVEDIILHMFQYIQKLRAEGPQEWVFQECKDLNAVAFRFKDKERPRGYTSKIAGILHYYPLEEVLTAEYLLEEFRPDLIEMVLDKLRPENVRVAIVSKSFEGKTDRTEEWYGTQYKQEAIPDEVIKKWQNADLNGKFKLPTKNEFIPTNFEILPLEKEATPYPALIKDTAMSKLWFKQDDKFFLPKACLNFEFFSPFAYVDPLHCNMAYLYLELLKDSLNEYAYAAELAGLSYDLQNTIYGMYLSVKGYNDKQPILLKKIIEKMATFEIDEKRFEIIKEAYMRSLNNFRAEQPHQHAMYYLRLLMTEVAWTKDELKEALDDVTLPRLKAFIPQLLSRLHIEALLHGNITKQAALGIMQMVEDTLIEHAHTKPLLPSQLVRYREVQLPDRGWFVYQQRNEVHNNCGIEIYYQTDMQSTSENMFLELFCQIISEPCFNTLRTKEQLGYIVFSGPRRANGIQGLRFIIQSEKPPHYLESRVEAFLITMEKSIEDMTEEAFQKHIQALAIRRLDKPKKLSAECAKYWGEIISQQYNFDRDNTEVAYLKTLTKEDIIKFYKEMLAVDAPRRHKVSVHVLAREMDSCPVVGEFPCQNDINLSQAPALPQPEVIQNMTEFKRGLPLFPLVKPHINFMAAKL
PolyA inh – yeast polyadenylation inhibition | S. cerevisiae SKY197-pL101 polyadenylation reporter, beta-gal luminescence; efflux-impaired pdr1/pdr3 knockout yeast; score 100 = 6 SD above DMSO | activity score, % at 12 µM | AID 1875 | hit rate 0.02% among 300,000;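 active means lowest replicate activity score at least 50, where 100 means six control SD above control mean; inconclusive means lowest score under 50 but half or more replicates reach 50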;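 further: yeast exposed to compound for 9 h at 30 °C; higher score means more reporter readthrough which indicates perturbed polyadenylation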
ALR inh – blocks human ALR sulfhydryl oxidase activity; P55789; purified ALR, DTT oxidation, H2O2 HRP-luminol luminescence; inhibition, % (no concentration beside the values); hit rate 3.8% among 290,000;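 active means mean replicate inhibition above about 79%, with every replicate also reaching it, limit read from the data; inconclusive means only one of the two criteria met; inactive means mean below limit and not every replicate reaching it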
IDE cell inh – inhibitors of human insulin-degrading enzyme in cells | HEK cells, FAbetaB cleavage, fluorescence polarization | inhibition, % at 5.59 µM | hit rate 0.41% among 320,000 | P14735;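 active means percent inhibition above the average of all tested compounds plus 3 SD, set per screening campaign, cut at about 16% in these data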;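 further: IDE supplied by intact live HEK cells; FP after avidin binding of uncleaved biotin substrate so inhibition keeps polarization high; 0% = DMSO wells and 100% = 60 µM reference IDE inhibitor Ii1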
An asterisk follows results filed as active; ? = inconclusive; · = no result shown.

SMILES	M18AAP inhibitor	CaV13 FRET inh	IDE cell activ	PolyA inh	ALR inh	IDE cell inh
COc1ccc(NC2CCCN(C(=O)c3ccc4[nH]c(C)c(C)c4c3)C2)cc1OC (stereo unspecified)	24	-3	3	14	99*	0
Cc1cc(=O)[nH]c(N/N=C/c2c[nH]c3ccccc23)n1	15	-4	3	3	92*	4
COc1ccc(CNc2ccccn2)c(O)c1	-4	-4	0	-5	·	·
O=C(NCCOc1ccc(Cl)cc1)C1CC(=O)N(c2ccc3c(c2)OCCO3)C1 (stereo unspecified)	·	-3	0	·	·	3
O=C(c1c(F)cccc1F)N1CCN=C1SCc1ccccc1	-8	4	2	11	5	5
Cc1ccc2c(c1)-c1[nH]c(=S)ncc1CS2	-2	-9	-12	14	-7	19*
COC(=O)[C@H](Cc1ccccc1)NS(=O)(=O)c1ccc(F)cc1Br	·	-5	6	·	·	·
Cc1c(O)ccc(/C=N/Nc2nc(-c3cccnc3)nc3ccccc23)c1O	29*	-2	2	19	14	-2
COc1ccc(/C=C/C(=O)Nc2ccccc2C(F)(F)F)cc1OC	1	-3	-3	-8	-4	7
Cn1nc(C(=O)Nc2ccc3c(c2)OCCO3)cc1C(=O)O	-2	·	-1	4	-10	9
COc1ccc(CNC(=S)N/N=C/c2ccc(O)c(OC)c2)cc1	8	-3	0	-10	87*	4
OC1(c2nc3ccccc3[nH]2)CCCCC1	·	-9	7	4	·	-2
O=C(NC(c1ccc(Cl)cc1)c1c(O)ccc2ccccc12)c1ccccc1 (stereo unspecified)	3	-8	2	·	-1	-1
c1csc(CSc2nc3ccccc3s2)c1	0	-8	0	-18	94*	1
CCCCCCCCc1nnc(NC(=O)c2ccco2)s1	5	-8	2	2	-3	0
O=C(O)COCc1nc2ccccc2s1	30*	-6	7	1	-8	-3
Cc1ccc2c(c1)-c1ccccc1S(=O)(=O)N2	-3	-5	1	-26	95*	0
Cc1nc(SCC(=O)NC2CCS(=O)(=O)C2)c2c3c(sc2n1)CCCC3 (stereo unspecified)	·	-7	6	·	·	·
CC(=O)Cn1cnc2scc(-c3ccc(C)c(C)c3)c2c1=O	6	-4	2	5	7	-2
COCCn1cnnc1SCC(=O)c1ccc(S(=O)(=O)N2CCCC2)cc1	7	-5	2	1	87*	1
FC(F)(F)c1ccc2c(c1)NCC1CCCN21 (stereo unspecified)	15	-16	-2	2	98*	-1
Cc1csc(=Nc2ccccc2)n1CCCN1CCCC1=O	5	-2	-1	-6	99*	1
COc1cc(/C=C2\C(=N)N3N=C(S(C)(=O)=O)SC3=NC2=O)ccc1OS(=O)(=O)c1ccccc1	1	·	·	11	91*	0
CSc1nc(O)c(C(c2ccc(C)cc2)c2c(O)nc(SC)[nH]c2=O)c(=O)[nH]1	-8	-5	2	-8	89*	9
Oc1ccc(Nc2nc3ccccc3nc2Nc2ccc(O)cc2)cc1	-4	·	-8	3	96*	0
SMILES	M18AAP inhibitor	CaV13 FRET inh	IDE cell activ	PolyA inh	ALR inh	IDE cell inh
CC(C)NC(=O)Nc1cccs1	3	·	-3	6	97*	1
Cc1cccc(NC(=O)CSCc2cc(=O)n3nc(C4CC4)sc3n2)c1	2	-5	-2	3	98*	-3
N#Cc1ccc(CSc2nnc(NC(=O)c3ccc4ncsc4c3)s2)cc1	9	-5	6	12	?	0
CN1CCN(c2ccc(NC(=S)NC(=O)/C=C/c3ccco3)cc2)CC1	12	-3	3	-8	81*	3
CCCn1cnc2cc(NCc3ccccc3O)ccc21	-1	-4	6	22	99*	7
COc1cc(NS(=O)(=O)c2ccc(NC(=O)CSC3=NCCS3)cc2)nc(OC)n1	10	·	·	6	99*	-5
CCCNC(=S)Nc1ccccc1	0	-4	3	-2	90*	0
COc1cccc(NC(=S)NC(Cc2ccccc2)c2ccccc2)c1 (stereo unspecified)	·	-6	·	·	·	·
COc1cc(C)nc(Oc2ccc(/C=N/O)cc2)n1	-8	·	6	7	98*	1
Cn1cc(C(=O)Nc2ccccn2)c(=O)c2ccccc21	-4	-5	1	-10	·	·
CC1CCC(NC(=O)Nc2cccs2)CC1 (stereo unspecified)	15	-4	-1	-1	98*	3
CCn1cc(SCC(=O)NCC2CCCO2)c2ccccc21 (stereo unspecified)	·	-3	-5	-11	98*	1
COC(=O)c1ccc2c(=O)[nH]c(COC(=O)c3c(-c4ccccc4Cl)noc3C)nc2c1	·	-5	-3	-1	-5	1
Cc1cnc(NC2=NCCC2)s1	1	4	2	0	6	0
Cc1onc(-c2ccccc2Cl)c1C(N)=O	-10	-2	2	-3	-31	6
CCOc1cc(/C=C2/N=C(C)C(C(=O)OC)=C2O)ccc1O	18	-14	-5	-17	99*	4
COc1ccc(-c2csc(=NCCO)n2-c2ccccc2)cc1	5	-3	2	-10	99*	·
COc1ccc(C(C[N+](=O)[O-])c2c(C)[nH]n(-c3ccccc3)c2=O)cc1 (stereo unspecified)	45*	-5	-2	-21	-42	2
CN=c1scc(C)n1/N=C/c1ccc(O)cc1O	16	-2	1	-21	99*	2
N#Cc1c(NC(=O)CCN2C(=O)c3ccccc3C2=O)oc(-c2ccccc2)c1-c1ccccc1	-3	-5	-4	7	17	6
CCc1cc2c(SCC#N)ncnc2s1	2	-6	3	-1	14	0
O=C1CC(C(=O)Nc2ccc(F)cc2)S/C(=N\N=C\c2ccco2)N1 (stereo unspecified)	-5	-6	0	-12	96*	2
CN1/C(=C/C=C(C#N)C#N)C=Cc2ccccc21	9	-2	-14	2	3	8
